The values below come from PubChem BioAssay (NCI).

SMILES strings stand for the structures. Where “and” joins values, the source holds several entries; their conditions need not be identical. Equal entries are not always repeated. The panel holds about 83,000 compounds, 20% with a hit somewhere; the sample as a whole holds those more often.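 Note: values are percent growth. 100 is the growth of untreated cells, values between 100 and 0 indicate rising inhibition; between -100 and 0 indicates cell death.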 Calls of active or inactive are those of the source. The calls were made as follows: active = growth percent below 10; inactive = the rest.

Some test systems named below: SR leukemia; RPMI-8226 leukemia; OVCAR-8 ovarian; OVCAR-5 ovarian; OVCAR-4 ovarian; SK-OV-3 ovarian; IGROV1 ovarian; OVCAR-3 ovarian; HS 578T breast; NCI/ADR-RES ovarian.
Assay in all cases: NCI-60 one-dose screen, 48 h (100 = growth as untreated, 0 = no growth, -100 = all killed)
Common to all, as to details: 10 µM unless noted

Consider `CC1=NN(c2ccccc2)C(=O)C1C(=O)c1ccccc1` (stereo not given), for which the growth is 82.7% (inactive) in the assay on SR leukemia; 91.9% (inactive) in the assay with RPMI-8226 leukemia; 88.4% (inactive) in the assay with OVCAR-8 ovarian; 120% (inactive) with OVCAR-5 ovarian; 108% (inactive) in the assay on OVCAR-4 ovarian; 112% (inactive) in the assay on SK-OV-3 ovarian. For the same compound, the growth in the assay on IGROV1 ovarian is 100% (inactive); in the assay with OVCAR-3 ovarian, 102% (inactive); in the assay with HS 578T breast, 127% (inactive); with NCI/ADR-RES ovarian, 101% (inactive).
As to `C1CCCCNCCC1`, the growth was 110% (inactive) with SR leukemia; 99.5% (inactive) with RPMI-8226 leukemia; 110% (inactive) in the assay on OVCAR-8 ovarian; 106% (inactive) in the assay with OVCAR-5 ovarian; 109% (inactive) in the assay with OVCAR-4 ovarian; 117% (inactive) in the assay with SK-OV-3 ovarian. The growth with IGROV1 ovarian is 140% (inactive); with OVCAR-3 ovarian, 112% (inactive); with HS 578T breast it was 110% (inactive); with NCI/ADR-RES ovarian it was 127% (inactive).
In the case of `Clc1ccc(NC(Nc2ccc(Cl)cc2)C(Cl)(Cl)Cl)cc1`, the growth with SR leukemia is 99.4% (inactive); in the assay on RPMI-8226 leukemia, 95.9% (inactive); in the assay with OVCAR-8 ovarian, 93.6% (inactive) and 107% (inactive); in the assay on OVCAR-5 ovarian it was 79.9% (inactive) and 100% (inactive); with OVCAR-4 ovarian, 82.4% (inactive) and 118% (inactive); with SK-OV-3 ovarian, 100% (inactive) and 98% (inactive). In addition, the growth in the assay with IGROV1 ovarian was 75.3% (inactive) and 103% (inactive); in the assay with OVCAR-3 ovarian it was 89% (inactive) and 102% (inactive); in the assay on HS 578T breast it was 109% (inactive); in the assay with NCI/ADR-RES ovarian, 61.5% (inactive) and 99.4% (inactive).
As to `COc1ccc2c(=O)cc(-c3ccccc3)[nH]c2c1`, the growth in the assay on SR leukemia is 4.49% (active); in the assay on RPMI-8226 leukemia it was 21.8% (inactive) and 2.02% (active); in the assay on OVCAR-8 ovarian, 17.5% (inactive) and 8.21% (active); in the assay with OVCAR-5 ovarian, 49.4% (inactive) and 46.3% (inactive); in the assay on OVCAR-4 ovarian it was 53.1% (inactive) and 36.7% (inactive); in the assay on SK-OV-3 ovarian it was 5.46% (active) and 23.9% (inactive). Also, the growth is 33.2% (inactive) in the assay with IGROV1 ovarian; -47.7% (active) and -45.4% (active) with OVCAR-3 ovarian; 31.5% (inactive) and 58.9% (inactive) with HS 578T breast; -12.9% (active) in the assay on NCI/ADR-RES ovarian.
Consider `Cc1ccc(S(=O)(=O)Nc2nc3ccccc3nc2Nc2ccc3nsnc3c2)cc1`, for which the growth in the assay with SR leukemia is 71.2% (inactive) and 76.1% (inactive); in the assay with RPMI-8226 leukemia it was 27.5% (inactive); in the assay on OVCAR-8 ovarian, 43.4% (inactive) and 63.3% (inactive); in the assay on OVCAR-5 ovarian it was 92.1% (inactive) and 87.2% (inactive); in the assay on OVCAR-4 ovarian, 38.9% (inactive) and 30.7% (inactive); in the assay with SK-OV-3 ovarian, 30.1% (inactive) and 69.2% (inactive). In addition, the growth in the assay on IGROV1 ovarian is 66.3% (inactive) and 41.9% (inactive); in the assay on OVCAR-3 ovarian, 47.8% (inactive) and 35.2% (inactive); in the assay on HS 578T breast it was 11.4% (inactive); in the assay on NCI/ADR-RES ovarian, 62.8% (inactive) and 43.2% (inactive).
Regarding `CCCCCCCCCCCCCCCc1cc(O)ccc1N`, the growth in the assay on SR leukemia is 74.7% (inactive) and 37.7% (inactive); in the assay on RPMI-8226 leukemia, 39.9% (inactive) and 10.3% (inactive); in the assay on OVCAR-8 ovarian, 87.8% (inactive) and 87.1% (inactive); with OVCAR-5 ovarian, 92.7% (inactive) and 124% (inactive); in the assay with OVCAR-4 ovarian, 65.2% (inactive) and -19.7% (active); with SK-OV-3 ovarian, 89.2% (inactive) and 69% (inactive). For the same compound, the growth was 16.5% (inactive) and 45.2% (inactive) with IGROV1 ovarian; 66.8% (inactive) and 50.9% (inactive) in the assay on OVCAR-3 ovarian; 107% (inactive) and 95.2% (inactive) with HS 578T breast; 72.1% (inactive) and 49.7% (inactive) with NCI/ADR-RES ovarian.
As to `O=[N+]([O-])c1ccc(N/N=C\c2cc(Br)ccc2O)nc1`, the growth is 20.2% (inactive) and 3.08% (active) in the assay on SR leukemia; 32.5% (inactive) and -9.9% (active) in the assay on RPMI-8226 leukemia; 11.9% (inactive) and 3.96% (active) in the assay on OVCAR-8 ovarian; 52% (inactive) and 54.4% (inactive) in the assay with OVCAR-5 ovarian; 20.3% (inactive) and 7.71% (active) in the assay with OVCAR-4 ovarian; 27.1% (inactive) and 27.7% (inactive) in the assay with SK-OV-3 ovarian. Further, the growth with IGROV1 ovarian is 13.5% (inactive) and 8.02% (active); in the assay with OVCAR-3 ovarian it was 11.2% (inactive) and 24.5% (inactive); with HS 578T breast, 39.1% (inactive) and 61.4% (inactive); in the assay on NCI/ADR-RES ovarian it was 5.25% (active) and 6.08% (active).
With `CC1=C[C@H]2c3c(c(O)c(O)c4oc5cc(O)cc(O)c5c(=O)c34)[C@H](c3cc(O)c(O)c4oc5cc(O)cc(O)c5c(=O)c34)[C@H]2C(C)(C)C1`, the growth is 1.73% (active) and 3.96% (active) in the assay on SR leukemia; 4.38% (active) and -30.3% (active) in the assay with RPMI-8226 leukemia; 4.35% (active) and 4.94% (active) in the assay on OVCAR-8 ovarian; 11% (inactive) and 12.4% (inactive) with OVCAR-5 ovarian; 20.7% (inactive) and 7.19% (active) in the assay on OVCAR-4 ovarian; -1.03% (active) with SK-OV-3 ovarian. The growth with IGROV1 ovarian is 14.1% (inactive) and -13.1% (active); in the assay with OVCAR-3 ovarian it was -5.67% (active) and -43.9% (active); in the assay with HS 578T breast, 3.36% (active) and -17.1% (active); in the assay with NCI/ADR-RES ovarian, 55.8% (inactive) and 23.7% (inactive).
On to `CNC(=O)c1cc(Oc2ccc(NC(=O)Nc3ccc(Cl)c(C(F)(F)F)c3)cc2)ccn1`, for which the growth in the assay on SR leukemia is -8.61% (active) and 23.9% (inactive); with RPMI-8226 leukemia, -11.5% (active) and -19.3% (active); with OVCAR-8 ovarian, 5.3% (active) and -16.5% (active); with OVCAR-5 ovarian, 16.6% (inactive) and 15.4% (inactive); with OVCAR-4 ovarian, 26.2% (inactive) and 25.2% (inactive); in the assay on SK-OV-3 ovarian, -20.9% (active) and 12.5% (inactive). Moreover, the growth in the assay on IGROV1 ovarian is -24.8% (active) and -70.7% (active); in the assay with OVCAR-3 ovarian, 18.9% (inactive) and 3.16% (active); in the assay on HS 578T breast, -8.13% (active); in the assay with NCI/ADR-RES ovarian, -10.9% (active) and -12.5% (active).
`CCN(CC)CCCC(C)Nc1cnc(C(=O)Nc2cc(F)cc3cccnc23)cn1` (stereo not given): the growth in the assay on SR leukemia is 2.84% (active) and 21.7% (inactive); in the assay with RPMI-8226 leukemia, 75.1% (inactive) and 2.28% (active); in the assay with OVCAR-8 ovarian it was 60.5% (inactive) and -43.9% (active); with OVCAR-5 ovarian, 77.1% (inactive) and -24.2% (active); in the assay on OVCAR-4 ovarian, 12.2% (inactive) and -83.5% (active); with SK-OV-3 ovarian it was 98.3% (inactive) and 25.8% (inactive). Further, the growth in the assay on IGROV1 ovarian was 41.7% (inactive) and -21.9% (active); in the assay on OVCAR-3 ovarian, 5.41% (active) and -79.1% (active); in the assay on HS 578T breast, 69.3% (inactive) and 13.7% (inactive); in the assay on NCI/ADR-RES ovarian, 66.8% (inactive) and 11.6% (inactive).
Regarding `NC(=O)C1CC2C=CC1C2` (stereo not given), the growth in the assay with SR leukemia is 112% (inactive) and 105% (inactive); in the assay on RPMI-8226 leukemia it was 144% (inactive) and 87.5% (inactive); in the assay with OVCAR-8 ovarian, 97% (inactive) and 95.1% (inactive); with OVCAR-5 ovarian it was 89.8% (inactive) and 95.3% (inactive); with OVCAR-4 ovarian it was 107% (inactive) and 120% (inactive); in the assay with SK-OV-3 ovarian, 111% (inactive) and 121% (inactive). Also, the growth with IGROV1 ovarian was 70.1% (inactive) and 87.3% (inactive); with OVCAR-3 ovarian, 93.2% (inactive) and 106% (inactive); with HS 578T breast, 110% (inactive) and 94.3% (inactive); in the assay on NCI/ADR-RES ovarian it was 108% (inactive) and 102% (inactive).
For `Clc1nc(Oc2ccccc2)nc(-c2cn(-c3ccccc3)c3ccccc23)n1`, the growth in the assay on SR leukemia was -31.7% (active); in the assay with RPMI-8226 leukemia it was 49.1% (inactive); with OVCAR-8 ovarian, 38.8% (inactive); in the assay with OVCAR-5 ovarian, 101% (inactive); in the assay with OVCAR-4 ovarian it was 98.8% (inactive); in the assay on SK-OV-3 ovarian, 103% (inactive). Also, the growth is 28.3% (inactive) in the assay on IGROV1 ovarian, 7.87% (active) in the assay with OVCAR-3 ovarian, 44.1% (inactive) with HS 578T breast and 84.9% (inactive) with NCI/ADR-RES ovarian.
On to `O=Nc1ccc(O)cc1`, for which the growth in the assay on SR leukemia is 79.4% (inactive) and 74.3% (inactive); in the assay with RPMI-8226 leukemia it was 97.6% (inactive) and 103% (inactive); in the assay on OVCAR-8 ovarian, 106% (inactive) and 92.4% (inactive); with OVCAR-5 ovarian, 105% (inactive) and 98.9% (inactive); in the assay on OVCAR-4 ovarian, 108% (inactive) and 106% (inactive); with SK-OV-3 ovarian, 108% (inactive) and 107% (inactive). Also, the growth with IGROV1 ovarian is 91.7% (inactive) and 82% (inactive); with OVCAR-3 ovarian, 89.2% (inactive) and 97.7% (inactive); in the assay with HS 578T breast, 104% (inactive) and 96.6% (inactive); with NCI/ADR-RES ovarian it was 89.3% (inactive) and 84.6% (inactive).
On to `Clc1ccc(SSc2ccc(Cl)cc2)cc1`, for which the growth in the assay on SR leukemia is 104% (inactive); in the assay with RPMI-8226 leukemia, 102% (inactive) and 58.2% (inactive); in the assay with OVCAR-8 ovarian, 97.6% (inactive) and 86% (inactive); in the assay on OVCAR-5 ovarian, 93.9% (inactive) and 119% (inactive); in the assay with OVCAR-4 ovarian it was 103% (inactive) and 84.9% (inactive); with SK-OV-3 ovarian, 106% (inactive) and 125% (inactive). Also, the growth is 102% (inactive) and 83.4% (inactive) with IGROV1 ovarian; 101% (inactive) and 110% (inactive) in the assay with OVCAR-3 ovarian; 97.9% (inactive) and 93.4% (inactive) in the assay on HS 578T breast; 99.2% (inactive) and 81.8% (inactive) in the assay on NCI/ADR-RES ovarian.
With `NS(=O)(=O)c1cc2c(cc1Cl)NC(C(Cl)Cl)NS2(=O)=O` (stereo not given), the growth is 99.8% (inactive) with SR leukemia; 96.7% (inactive) and 100% (inactive) in the assay on RPMI-8226 leukemia; 99.2% (inactive) and 95.3% (inactive) in the assay on OVCAR-8 ovarian; 96.6% (inactive) in the assay with OVCAR-5 ovarian; 97.4% (inactive) and 114% (inactive) in the assay on OVCAR-4 ovarian; 106% (inactive) and 114% (inactive) with SK-OV-3 ovarian. The growth with IGROV1 ovarian was 101% (inactive) and 109% (inactive); with OVCAR-3 ovarian, 119% (inactive) and 126% (inactive); in the assay on HS 578T breast it was 124% (inactive) and 128% (inactive); in the assay with NCI/ADR-RES ovarian it was 101% (inactive) and 108% (inactive).
Turning to `CCc1c(CC(=O)O)c2cc(C)ccc2n1Cc1ccc(Cl)cc1`, the growth is 91.5% (inactive) and 146% (inactive) in the assay with SR leukemia; 97.1% (inactive) in the assay on RPMI-8226 leukemia; 82.9% (inactive) and 100% (inactive) in the assay on OVCAR-8 ovarian; 98.2% (inactive) and 98.6% (inactive) in the assay on OVCAR-5 ovarian; 85.5% (inactive) and 105% (inactive) in the assay on OVCAR-4 ovarian; 97.9% (inactive) and 42.4% (inactive) in the assay on SK-OV-3 ovarian. The growth is 92.3% (inactive) in the assay on IGROV1 ovarian; 93.8% (inactive) and 110% (inactive) in the assay on OVCAR-3 ovarian; 87.2% (inactive) and 113% (inactive) in the assay on HS 578T breast; 98.4% (inactive) and 98.7% (inactive) in the assay with NCI/ADR-RES ovarian.
